# Calls of active or inactive are those of the source. Rule for the calls: active = hit-call score of the fitted dose curve at least 0.9, where 1 is the maximum; inactive = score below 0.9.
# Assay: ATG_AP_1_CIS: Attagene CIS-FACTORIAL HepG2 Assay for human Activator Protein 1 (AP-1) (AID 2282931)
# Conditions: HepG2 Attagene cis-factorial AP-1 reporter mRNA; actives raise or lower the signal
# Description: ATG_CIS is a cell-based, multiplexed-readout assay that uses HepG2, a human liver cell line, with measurements taken at 24 hours after chemical dosing in a 24-well plate.ATG_AP_1_CIS is one of 52 assay component(s) measured or calculated from the ATG_CIS assay. It is designed to make measurements of mRNA induction, a form of inducible reporter, as detected with fluorescence intensity signals by Reverse transcription polymerase chain reaction (RT-PCR) and Capillary electrophoresis technology.Data from the assay component ATG_AP_1_CIS was analyzed into 1 assay endpoint. This assay endpoint, ATG_AP_1_CIS, was analyzed with bidirectional fitting relative to DMSO as the negative control and baseline of activity. Using a type of inducible reporter, measures of mRNA for gain or loss-of-signal activity can be used to understand the reporter gene at the transcription factor-level as they relate to the gene FOS and JUN. Furthermore, this assay endpoint can be referred to as a primary readout, because this assay has produced multiple assay endpoints where this one serves a reporter gene function. To generalize the intended target to other relatable targets, this assay endpoint is annotated to the dna binding intended target family, where the subfamily is basic leucine zipper.
# Human liver HepG2 cells are transiently transfected with multiple reporter transcription units (MRTUs) in 6-well plates using FuGene 6 reagent (Roche; 3 ml FuGene/1 mg DNA). The MRTU constructs are regulated by a cis-regulating element (promoter). […] A major difference between the CIS and TRANS system is that in CIS activities of endogenous TFs are measured, whereas the TRANS assay evaluates changes in activities of exogenous, chimeric NR-Gal4 proteins. […] At the end of 24 hour incubation, total RNA was isolated using TriZol reagent (Invitrogen). The isolated RNA is then reverse-transcribed using oligo(dT) primer and Mo-MLV reverse transcriptase (Invitrogen) with DNAse I (Ambion) treatment for 30 min. The one-tenth of the produced cDNA was amplified by PCR using Taq DNA polymerase (Invitrogen) and two reporter sequence-specific primers. The PCR products were fluorescently labeled by primer extension with 6-arboxyfluorescein (6-FAM) 5'-labeled reporter sequence-specific primer (2 min at 95 C, 20 s at 68 C and 10 min at 72 C) and these products were digested with 5U of HpaI (New England Biolabs) for 2h at 37 C. The fragments were purified using Qiaquick PCR columns (Qiagen), analyzed on an ABI 3130xL genetic analyzer (Applied Biosystems) with peak positions identified by using a set of X-rhodamine (ROX)-labeled MapMarker1000 molecular weight standards (BioVentures). The raw capillary electrophoresis data was processed using Attagraph software (Attagene).
SMILES,AC50,outcome
Clc1nc(Cl)nc(Nc2ccccc2Cl)n1,50 µM (active),
Nc1c(Cl)c(F)nc(OCC(=O)O)c1Cl,,inactive
COP(=O)(OC)O/C(C)=C/C(=O)N(C)C,,inactive
OC(c1ccc(Cl)cc1)(c1ccc(Cl)cc1)C(Cl)(Cl)Cl,,inactive
C=C(C)CN(CC)c1c([N+](=O)[O-])cc(C(F)(F)F)cc1[N+](=O)[O-],,inactive
COP(=S)(OC)SCn1nnc2ccccc2c1=O,76.6 µM (active),
CC(C)C1(C)N=C(c2ncccc2C(=O)O)NC1=O (stereo not given),,inactive
COP(=S)(OC)Oc1ccc([N+](=O)[O-])c(C)c1,68 µM (active),
CCOc1nc(F)cc2nc(S(=O)(=O)Nc3c(Cl)cccc3Cl)nn12,,inactive
CS(=O)(=O)c1ccc(C(=O)C2C(=O)CCCC2=O)c([N+](=O)[O-])c1,,inactive
CCSC(=O)N1CCCCCC1,,inactive
COc1cc(Cl)c(OC)cc1Cl,,inactive
CCCN(CC)CC1COC2(CCC(C(C)(C)C)CC2)O1 (stereo not given),19.7 µM (active),
Cc1nc(N(C)C)nc(OC(=O)N(C)C)c1C,,inactive
CCOC(=O)C(C)OC(=O)c1cc(Oc2ccc(C(F)(F)F)cc2Cl)ccc1[N+](=O)[O-] (stereo not given),,inactive
O=C1C2CC=CCC2C(=O)N1SC(Cl)(Cl)Cl (stereo not given),,inactive
COC(=O)NS(=O)(=O)c1ccc(N)cc1,,inactive
COc1cc(OC)nc(NC(=O)NS(=O)(=O)c2ncccc2OCC(F)(F)F)n1,,inactive
CC1(C)C(C(=O)OC(C#N)c2cccc(Oc3ccccc3)c2)C1(C)C (stereo not given),,inactive
Cc1c(COC(=O)[C@@H]2[C@H](/C=C(\Cl)C(F)(F)F)C2(C)C)cccc1-c1ccccc1,,inactive

SMILES,AC50,outcome
CCCCC(O)(Cn1cncn1)c1ccc(Cl)cc1Cl (stereo not given),50 µM (active),
Nc1c(Cl)c(Cl)nc(C(=O)O)c1Cl,,inactive
Clc1cccc(C(Cl)(Cl)Cl)n1,,inactive
CC(C)N1C(=O)c2ccccc2NS1(=O)=O,,inactive
CCOc1nc(C(Cl)(Cl)Cl)ns1,,inactive
N#Cc1c(Cl)cccc1Cl,,inactive
COC(=O)c1c(C(F)F)nc(C(F)(F)F)c(C2=NCCS2)c1CC(C)C,,inactive
CN/C(=N\[N+](=O)[O-])NCc1cnc(Cl)s1,,inactive
O=P(O)(O)CCCl,,inactive
CSC(=O)c1c(C(F)F)nc(C(F)(F)F)c(C(=O)SC)c1CC(C)C,,inactive
COC(=O)N(C(=O)N1CO[C@@]2(C(=O)OC)Cc3cc(Cl)ccc3C2=N1)c1ccc(OC(F)(F)F)cc1,4.67 µM (active),
COc1ccc(-c2ccccc2)cc1NNC(=O)OC(C)C,14.7 µM (active),
CC1(C)CON(Cc2ccccc2Cl)C1=O,,inactive
CCNP(=S)(OC)O/C(C)=C/C(=O)OC(C)C (stereo not given),,inactive
O=C(Nc1ccccc1-c1ccc(Cl)cc1)c1cccnc1Cl,,inactive
CS(=O)(=O)c1cc(C(F)(F)F)ccc1C(=O)c1cnoc1C1CC1,78.7 µM (active),
CO/N=C(/C1=NOCCO1)c1ccccc1Oc1ncnc(Oc2ccccc2Cl)c1F,0.481 µM (active),
CC1(C)CCC(=Cc2ccc(Cl)cc2)C1(O)Cn1cncn1 (stereo not given),,inactive
Nc1cnn(-c2ccccc2)c(=O)c1Cl,,inactive
CC1(C)C(C=C(Cl)Cl)C1C(=O)OC(C#N)c1cccc(Oc2ccccc2)c1 (stereo not given),,inactive

# From PubChem BioAssay (EPA / NIEHS)
